Compound activity: PubChem, National Center for Advancing Translational Sciences (NCATS)
DT40 TDP1 CPT – qHTS for Inhibitors of human tyrosyl-DNA phosphodiesterase 1 (TDP1): qHTS in cells in presence of CPT | chicken DT40 Tdp1-/-;hTDP1 cells + 20 nM CPT, ATP luminescence, 48 h | Potency, µM (top dose mostly 46.2 µM), for the others: at the top dose activity change, negative = growth inhibition, hits mostly inhibitors | hit rate 12% among 420,000 | AID 686979, 2013; note: nearly all actives have a fitted effect of over 55% in size
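Chicken DT40 Tdp1-/- cells stably complemented with human TDP1 were seeded at 400 cells/well in medium containing 20 nM camptothecin, exposed to pin-transferred compounds, and grown at 37 °C for at least 48 hr. Viability was read as ATP luminescence.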
HT1080-NT tox – qHTS for induction of synthetic lethality in tumor cells producing 2HG: qHTS for the HT-1080-NT fibrosarcoma cell line | HT-1080-NT fibrosarcoma viability, CellTiter-Glo ATP luminescence, 48 h | hit rate 1.6% among 360,000 | AID 686970, 2013 | Potency, µM (titrated, usually from 46.1 µM), inactives show top-dose activity, negative = less viability, actives largely listed as cytotoxic;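 note: NT is the 2HG producing partner of a matched IDH1 knockdown line; 0% = DMSO-treated cells and -100% = media-only wells without cells; nearly all actives have a fitted effect of over 55% in size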
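750 cells/well, RPMI + 5% FBS; 2 h settle, compound pin-transfer, 48 h at 37 degrees C. CellTiter-Glo 10 min RT, luminescence. Normalized to DMSO and media-only wells.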
HT1080 IDH1KD tx – qHTS for induction of synthetic lethality in tumor cells producing 2HG: qHTS for the HT-1080-IDH1KD cell line. Potency, µM (top dose mostly 46.1 µM), for inactives: at the top dose activity, negative = toxicity, most hits filed as cytotoxic. hit rate 2% among 360,000. HT-1080 IDH1 knockdown viability, ATP luminescence, 48 h;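 note: 0% = DMSO wells and -100% = cell-free medium wells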
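Assay cells: HT-1080 with IDH1 knockdown, 750 per well, RPMI/5% FBS. Exposure: 48 h at 37 °C following 2 h pre-incubation. Read: CellTiter-Glo luminescence; fitted concentration-response, curve class assigned.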
DT40 TDP1 no CPT – qHTS for Inhibitors of human tyrosyl-DNA phosphodiesterase 1 (TDP1): qHTS in cells in absence of CPT. hit rate 15% among 420,000. AID 686978, 2013. Potency, µM (top dose mostly 46.2 µM), for inactives: at the highest dose activity change, negative = growth inhibition, hits mostly inhibitors. DT40 Tdp1-/- hTDP1 cells, no CPT, ATP luminescence, 48 h; note: nearly all actives have a fitted effect of over 55% in size
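A cellular qHTS used chicken DT40 cells lacking endogenous Tdp1 but carrying stably transfected human TDP1. Compounds were applied without camptothecin, and cell growth kinetics were judged by ATP-dependent luminescence after ≥48 hr.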
KB-3-1 cytotox – qHTS assay for MDR1-selective chemotherapeutics: Primary screen using the parental adenocarcinoma cell KB-3-1; KB-3-1 viability, CellTiter-Glo ATP luminescence, 72 h; Potency, µM (top dose mostly 46.1 µM), actives largely listed as cytotoxic; hit rate 1.4% among 400,000; AID 1347075, 2019; note: nearly all actives have a fitted effect of over 60% in size
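Parental KB-3-1 adenocarcinoma cells in phenol-red-free DMEM with 10% FBS were pin-treated with compounds at several concentrations, incubated 72 h at 37 °C, and viability read by CellTiter-Glo luminescence; concentration-effect curves were fitted after normalization.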
KB-V1 MDR tox – qHTS assay for MDR1-selective chemotherapeutics: Primary screen using the drug-selected MDR subline cells KB-V1; KB-V1 MDR cells viability, CellTiter-Glo, 72 h; hit rate 3.4% among 400,000; Potency, µM (top dose mostly 46.1 µM), usual class: cytotoxic; AID 1347076, 2019; note: nearly all actives have a fitted effect of over 60% in size
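Cytotoxicity via CellTiter-Glo luminescence after 72 h compound exposure at 37 degrees C. Cells: drug-selected KB-V1 line, DMEM phenol-red free plus 10% FBS. Compounds tested at multiple concentrations; normalized data fitted to concentration-effect curves.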
* marks the source's active call; other numbers are inactive results; i = inactive; u = inconclusive; x = not tested or not shown; [ ] = another dose, or the depositor's remark. Compounds with a hit are over-represented: about 19% of the library has one in this group of screens. Calls come from the whole dose curve; as a rule, active = well fitted curve in the direction sought with a large enough effect; inconclusive = small, poorly fitted or top-dose-only effect, or another doubt; inactive = no such curve, though single readings can be large; an effect the other way counts as inactive or inconclusive. Unless noted, % is set by controls: 0 for no effect and ±100 for the full control effect; potency is the fitted concentration of half-maximal effect.

SMILES	DT40 TDP1 CPT	HT1080-NT tox	HT1080 IDH1KD tx	DT40 TDP1 no CPT	KB-3-1 cytotox	KB-V1 MDR tox
CC(=O)c1cccc(NC(=O)COc2ccccc2C(=O)Nc2ccccc2)c1	u	x	x	u	i	i
COc1ccccc1N1CCN(C(=O)c2cnn(-c3ccc(F)cc3F)c2C2CCNCC2)CC1	-28%	x	x	18µM*	i	u
COc1ccc(N2CCN(CCCNC(=O)Nc3ccccc3Cl)CC2)cc1	u	x	x	21µM*	u	i
CCN(c1ccccc1)S(=O)(=O)c1ccc(NC(=O)c2cc(=O)c3ccc(C)c(C)c3o2)cc1	10µM*	x	x	12µM*	i	i
CN(C)C(=O)CCc1ccc2c3c([nH]c2c1)[C@]1(CCC2CCCC2)[C@@H](C(=O)N2CCOCC2)C[C@H](CC(=O)NCCc2ccccn2)C(=O)N1CC3	-6%	3%	3%	3%	i	i
Cc1cc(C)n2c(Nc3c(C)cccc3C)c(CC(C)C)nc2n1	u	-30%	u	23µM*	i	i
Cc1cccc(CCNc2ncnc3onc(-c4ccc(Cl)cc4)c23)c1	u	x	x	18µM*	i	21µM*
S=c1[nH]nc(CCc2ccccc2)n1Cc1ccccc1	-30%	6%	7%	u	i	i
CC(=O)N1CCCc2cc(S(=O)(=O)N3CCC(C(=O)NCCC(C)C)CC3)ccc21	9%	x	x	-7%	i	i
COc1ccc(CCNC(=O)CSc2nc(C)nc3sccc23)cc1OC	-11%	-4%	0%	-2%	i	i
CCc1ccc2c(c1)/C(=N/N(C)C(=S)NC)C(=O)N2	-5%	-2%	0%	-18%	i	u
CCOC(=O)[C@]12CCC=C1N(Cc1ccccc1)C(=O)[C@H](CC(=O)NCc1cccc3ccccc13)C2	u	-26%	-11%	u	i	u
Cc1cccc(N(C(=O)c2snc(C(N)=O)c2N)C(C(=O)NCC2CCCO2)c2c[nH]c3ccccc23)c1 (configuration not stated)	u	-9%	-10%	u	i	i
CC1CCc2[nH]c3ccc(C(=O)N(C)CC(=O)Nc4ccccc4Cl)cc3c2C1 (configuration not stated)	u	0%	-21%	15µM*	i	u
O=C(CN1CCC(n2nnc3cc(F)ccc32)CC1)NCCc1nc2ccccc2[nH]1	-6%	-6%	0%	-26%	i	i
Cc1ccc(C)c(CN2C(=O)CSc3ccc(C(=O)NCC(C)CN4CCC(C)CC4)cc32)c1 (configuration not stated)	15µM*	4%	4%	u	i	u
Cc1nc(Nc2ccccc2)sc1C(=O)Nc1ccccc1	21µM*	-17%	-1%	u	i	i
O=S(=O)(CCSc1ccccn1)c1nc2ccccc2s1	2.3µM*	20µM*	7.9µM*	5.2µM*	i	i
CCC1=Nc2cc(C(=O)NCCc3ccc(OC)c(OC)c3)ccc2Sc2ccccc21	16µM*	x	x	23µM*	i	i
Cc1cc(C(=O)CSc2ncccn2)c(C)n1-c1cccc(F)c1	-7%	11%	5%	u	i	u
Cc1cccc(C2c3[nH]c4ccccc4c3CCN2C(=O)c2cc(CC(C)C)nc(C)n2)n1 (configuration not stated)	-16%	0%	-10%	-7%	i	i
CCOc1ccc(NC(=O)CSc2ccc3nnc(-c4ccccn4)n3n2)cc1	-3%	1%	8%	-10%	i	i
CCOc1ccccc1C(=O)Nc1ccc(C(=O)c2ccccc2)cc1	23µM*	-12%	0%	u	u	i
CCOC(=O)c1c[nH][nH]c1=O	2%	3%	5%	8%	i	i
CCCOc1ccc(-c2nc(N3CCN(CC)CC3)c3ccccc3n2)cc1	u	-6%	2%	29µM*	i	i
SMILES	DT40 TDP1 CPT	HT1080-NT tox	HT1080 IDH1KD tx	DT40 TDP1 no CPT	KB-3-1 cytotox	KB-V1 MDR tox
Cc1cc(C(=O)COc2ccc(C#N)cc2)c(C)n1CC1CCCO1 (configuration not stated)	29µM*	-12%	-2%	13µM*	i	i
COc1ccc(/C=C/C(=O)N2c3ccccc3Sc3ccc(C(F)(F)F)cc32)cc1	u	-2%	-11%	18µM*	i	u
Fc1cccc2sc(Nc3nc4c(F)cccc4s3)nc12	u	-6%	-8%	13µM*	i	i
CCCOc1cccc(C(=O)Nc2ccc3c(c2)OCCO3)c1	-71%	0%	-5%	23µM*	i	i
O=C(N1CCN(c2ccccn2)CC1)N1c2ccccc2Sc2ccccc21	0.73µM*	0.89µM*	0.89µM*	0.92µM*	0.58µM*	1.8µM*
CCOC(=O)C1Nc2c(F)cc(C)cc2C2c3ccccc3CC12 (configuration not stated)	u	-14%	-13%	u	i	i
COc1cc(C(=S)N2CCOCC2)ccc1OS(=O)(=O)c1ccc(NC(C)=O)cc1	18µM*	-25%	u	9.2µM*	u	i
Cc1ccc(NC2CCCN(C(=O)CCC3=NNC(=O)CC3)C2)cc1C (configuration not stated)	-17%	2%	0%	-7%	i	i
C[C@H]1CN([C@@H](C)CO)C(=O)c2cccc(NC(=O)Nc3ccc(C(F)(F)F)cc3)c2O[C@@H]1CN(C)C(=O)Nc1ccc(F)cc1	5.2µM*	u	u	5.8µM*	u	i
CCCc1cc(=O)oc2cc(C)cc(O)c12	u	-3%	1%	18µM*	15µM*	13µM*
CCc1cc2c(cc3c(=O)n(CC(=O)NC4CCCCC4)nc(CC)n32)s1	-4%	x	x	-22%	x	x
COc1ccc(-c2nc(Cn3c(SCc4ccc(C)cc4)nc4ccncc43)c(C)o2)cc1OC	u	u	u	u	i	i
Cn1nc(-c2ccccc2)c(N2CCCCC2)cc1=O	-4%	6%	4%	u	i	i
CC(=O)c1cccc(NC(=O)c2ccc(N(C)S(=O)(=O)c3ccc(C)cc3)cc2)c1	u	-6%	-5%	u	i	i
